Data as given in the supplement of paper PMC12632987.
The full ranking holds about 4,500 sequences; the median of “median log2 fold change of GCK-ALFA target abundance (FLAG IP / Myc IP barcode read proportion)” is about 0.078, and the lowest 2% start at about -0.6. Many of the other results were omitted from the sample, so the lowest values are more common in it than they were.

B1: GBRAP_125_3047 (protein)
chain: SLEELVEALRLLAKKLGYSEEEVEEIARLARKYGVKGTLIAILLAEGEEELAELAAKLTDEQVAEVLLELKAWLEENPDASKEEVLKKLRELLEKALAKT
B2: GBRAP_52_5975 (protein)
chain: MREEMRRLAEEAVALMLAGDREGARALLEEIAETKTEEEITLFMEELAELAKTATPEERDAIVEVALLAEDIWLEAGFDEALADSNVARVAAAAYAAEQA
B3: GBRAP_128_3472 (protein)
chain: GVEEVRKWTKEVMEKMKTADDEEFRELATELAERLLTLPLEEVEAAVEVIKEHLPELTAEKLEILAEVLREARPQATPEKAALFADVESEALLLAEELEE
B4: GBRAP_52_5855 (protein)
chain: SKEKMRKLAEELLKLKLAGKEEELEKKVKELVATLSEEEILELLKELAELAKKANKEEAEAIAEVAELLADEAEKAGFDEDELSYELAKVYAAAYKVLQK
B5: GBRAP_35_5567 (protein)
chain: SFDETTAEMMVNTIEALTEAVEDIDPETLKTITEQITKAAKKVIEEIKDNKEALEKIKKALEKLLKALEKRGLDDPNVKAAAEAVKEAIKEAEKAIKEAE
B6: GBRAP_52_6372 (protein)
chain: REAEARAIVDELLALAEAGDEEGVEALVREVLASGDGALQAAVLREIRRRLEARDHPDPEALLRLAAIVADEVLEAEVDSPEVWAALTALAAAALALERA
B7: GBRAP_160_4778 (protein)
chain: SEKVEELKKSIEEAKEEILESIDTESPEETIIVVKGETGLILAEAYELEIDNDELEDALDEIGDELIEEMKKNKNASKEELKKIVEEYTEKALKKIEELT
B8: GBRAP_43_5750 (protein)
chain: MEEIIEGHVDFALLAAEDPNISEEQKLKIAKDTFDILADENISLPEESSKLTEALAKSLSLEQLKELLAHLKELAKKYPELKELFDKNSKIIEEAIKKLE
B9: GBRAP_80_6795 (protein)
chain: AEERLKKALEEIEKLDKELAKKVKEIVEIAREMGVSTEDLADFAEAIAELLKLDKEKARELVEELKEELEELKKEGNKAEAEAAVRVYAGEALLEVEELE
B10: GBRAP_160_4201 (protein)
chain: SEKVEKVIRLLREETERVIAEVPELSREEVANLADVEYGSVLMEAVELGIENDEILDTIADAADEIRRFLEENRDASVEEIKRGIREITERAIEEIKKIA
B11: GBRAP_160_4006 (protein)
chain: SEEAEKLIKEIKEIFEELKKDIEGLTPEERLTLAKGYAGEILQLAESSKVISDEAVDKIAEILDEFLEELEKNKNAPLEYWKKLIEETLKKIEEVIKEDS
B12: GBRAP_43_5749 (protein)
chain: DEELVAGAVEFTLLAAEDPSISPETVLRAFKATLDLIADTGVRLEEELVAAAAAVAKRLSPEQVEALIEHIKELAAASPEVKETFEAAEEVLRAELAKRR
B13: GBRAP_150_3886 (protein)
chain: DLETALTIASSALDILEATIEDGPKLLEHALKLTKALVDEVKDFSEELQKLAKEALKKIEEAIKLVKAGGKPEEIKKLLEEAAKLLEELEKLLEKKIEEE
B14: GBRAP_52_5963 (protein)
chain: MEARMEALLDELLALRRAGDEAGAEALAREIAETLDDEELRLLGDVLVARIRASDLETAELLLDLAIMLADVLEELGRDPRLASDLLGRAAAAAYALEQA
B15: GBRAP_83_6915 (protein)
chain: MKEITVAAVGDHIDEAFDAAIDLKKEGVEKIIVEAIIKPEEVPRLLEAVKRALEAGVNLELEVFLEGATEEEAEEVEKKLKEIAKEAGKEVKVTVEVIEP
B16: GBRAP_9_7146 (protein)
chain: MEEMVEKIREVMEDAFEEVREIVPEEVKPLVDELREEALKRFEEVVADKSKTKEEIREAAKELIEEFTERVSEKVSPEIAKMVEAIGLTAKLEIEEIYEE
B17: GBRAP_11_2904 (protein)
chain: KKEKLEKLAELLKKAVALLKELLAKGTDDEKLHAEALKVAEEALKLAKEVLDESDVELAEEAVELLKQAKADPANAAQYVQQALAIFSVLEGQVLLKIEE
B18: GBRAP_96_7096 (protein)
chain: MLEEAEALVRELIAALDTDPERARALAERLLEFPVEVVTEAIVRVVKDPADAAKLAELLLELGDEKAEEVLLEAAEKAPGDISKAIIDAMQAYEEAKEAA
B19: GBRAP_184_5075 (protein)
chain: SVREETIRVENVEEARAKMAALAERVRDHRGDLVVLVEMPEADLEIMRAVLEGLAAILAAGYARRVTVGFDAEVTEEQVDEAVALADRLGVNVVLPLKEE
B20: GBRAP_125_3111 (protein)
chain: DMEEVLEALAIVLRALGFDDDEIEEALELARRYGIKGTMIAVALAEGYEEVADLLEKLTEEEVKQALLETAAAIKANPELTPEEVKELLEEVLKKLLAAS
B21: GBRAP_160_4005 (protein)
chain: SAEIEALIKEIEELVKETKEWMKGLSPEERLTLARGMVGEIIQLAIDSPAVSDETEDKIAEIGDETIARLEANANASLEVWEKILDDYLEKVKELLKSDE
B22: GBRAP_11_2908 (protein)
chain: KKEKLKEAAKLAEKAAKLIEQLIKNGADDKELWAEAEKAAEELLKLAKEYLDESTVELAEYALELLKKAQADPKNAQQYLNEALATVRVILGQILLAIEE
B23: GBRAP_78_6697 (protein)
chain: EVEELLEKALELLDQALKLSKQLPEDLRNEVTYHLVEAITDLEEAIEEGADLEELKEALEHLDKAIALVKANDTPLTQPLLKLLTEAKKLLEEAIKKLEE
B24: GBRAP_125_3109 (protein)
chain: SEDELLAALRALARALGFSEEEAEEAAELARRFSLRQTLYAIFLAEGEEELADLVEQLTEEQARAALAALAAWLAAHPDATKEEVLAQARAILEAELARA
B25: GBRAP_9_7186 (protein)
chain: MQEKKEKILEEVKEELELAIEVAPEEYKELIKEKTEEVLKELEKAVKDENTTLEELLKKLEELFEKLIEIAKKNVPKETYLQIEAILGTAILSAEEIIEE
B26: GBRAP_26_5464 (protein)
chain: MEEAFREASDRVDEIAAKLSNPEAAAAVRAEADTILLELEERIEAGEDIEKAVKEAEEEFLKEAREIGKEEGLPEEEIERLEKELSEVFKELEERLKKAK
B27: GBRAP_160_4037 (protein)
chain: NEKLKKLKKFAEEVFEEAKELVEGTSVEEAAVIIDVAAGEIIMEAVELGIDDDELEDFIDEIGDEAVAYLLAHPDLSEEEIKELIEEAREKVLEKIDEAE
B28: GBRAP_160_4038 (protein)
chain: NEKLEKLAKFAEEVFKEAEELIKGTTVEEAAVIVDVATGEIIMEAVELGIDNDELEDFIDEIGDEAVAYLLAHPDLTEEEIQALVKEAKEKILKKIKEAS
B29: GBRAP_52_6009 (protein)
chain: MREELRERLEEALALVRAGRLEEARALVTELVESLDEEELELLIELLAEMAREAAPEDFDAVWTLAELVAEEMRRAGKDEVLADLLEARVAAALYEAEQR

What follows are binders tested against GABARAP, O95166 (assay: median log2 fold change of GCK-ALFA target abundance (FLAG IP / Myc IP barcode read proportion) (log2 ratio); each designed protein is fused to an ALFA-tag nanobody in HEK293 cells to bring the named protein to FLAG-tagged glucokinase (GCK); Myc marks an untargeted standard; higher = target protein stabilised (more abundant)). Conditions: target protein: 3xFLAG-MCP-GCK-ALFA reporter; HEK293 landing pad (RPLP).
Chain of GABARAP, O95166 (O95166 whole entry, the tested form may be a part): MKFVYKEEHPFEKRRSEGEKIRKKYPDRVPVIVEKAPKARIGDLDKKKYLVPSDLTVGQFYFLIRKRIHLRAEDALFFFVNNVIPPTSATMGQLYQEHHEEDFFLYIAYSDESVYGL
In short: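 Binders fused to an ALFA nanobody were recombined as a library into HEK293 landing-pad cells, which were induced with 2 μg mL^−1 doxycycline and then transfected to express a FLAG-tagged target and a Myc-tagged standard. After 48 h, circular RNA barcodes recovered by anti-FLAG and anti-Myc immunoprecipitation of lysates were reverse transcribed, amplified and sequenced. Each binder's target abundance is the median log2 ratio of FLAG to Myc barcode read proportions, from barcodes present at ≥10^−7 in both replicates, binders carrying ≥3 barcodes per replicate, a 10^−6 pseudocount and pooled replicates.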

Binder | median log2 fold change
B1 | -0.274
B2 | 0.107
B3 | 0.00124
B4 | -0.0898
B5 | 0.378
B6 | -0.638
B7 | 0.139
B8 | 0.475
B9 | 0.0713
B10 | -0.204
B11 | -0.00151
B12 | 0.142
B13 | 0.00752
B14 | -0.635
B15 | 0.19
B16 | 0.209
B17 | 0.354
B18 | 0.123
B19 | 0.0908
B20 | -0.903
B21 | 0.201
B22 | 0.209
B23 | 0.0855
B24 | -0.77
B25 | -0.362
B26 | 0.274
B27 | -0.581
B28 | -0.621
B29 | -0.0383
